Test results published in PubChem BioAssay (NCI).
“And” between values parts separate entries of the source, which are not always exact repeats. Identical values can stand only once. About 79,000 compounds went through this panel and 15% of them were active in at least one assay; those are over-represented in the sample as a whole. The source holds several records for some structures; these can differ, active in one and inactive in another. The source made the active and inactive calls. No stated cut-off is given here; in the data, active means growth inhibition above about 70%; inactive means the rest.

Legend:
[1] = NCI Yeast Anticancer Drug Screen. Data for the rad50 strain (AID 155);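 further: 0% = growth of vehicle-only cultures of the same strain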; conditions: S. cerevisiae rad50 strain growth inhibition, stronger effect = higher value
Outline: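 Vehicle-treated cultures provide the reference for the growth inhibition reported for compound-exposed, repair-deficient yeast.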

[2] = NCI Yeast Anticancer Drug Screen. Data for the mec2-1 strain (AID 157); conditions: S. cerevisiae mec2-1 strain, stronger effect = higher value
Outline: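 Cells of the genetically defined mec2-1 yeast strain are incubated with test compound. Inhibition of growth is calculated against vehicle-treated controls.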

[3] = NCI Yeast Anticancer Drug Screen. Data for the sgs1 mgt1 strain (AID 161);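 further: 0% = growth of cultures given vehicle only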; conditions: S. cerevisiae sgs1 mgt1 strain, stronger effect = higher value
Outline: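 Read-out: growth inhibition vs vehicle controls. Cells: mutant yeast strain deficient in DNA damage repair.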

[4] = NCI Yeast Anticancer Drug Screen. Data for the cln2 rad14 strain (AID 165);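 further: 0% = growth equal to vehicle treated cultures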; conditions: S. cerevisiae cln2 rad14 strain, stronger effect = higher value
Outline: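 The screen exposed genetically defined yeast (cln2 rad14) to test compounds and scored growth inhibition relative to vehicle-treated controls.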

[5] = NCI Yeast Anticancer Drug Screen. Data for the bub3 strain (AID 167); conditions: S. cerevisiae bub3 mutant strain, stronger effect = higher value
Outline: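 Mutant yeast screening strain plus compound; vehicle-treated cultures serve as the 0% inhibition reference.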

[6] = NCI Yeast Anticancer Drug Screen. Data for the mlh1 rad18 strain (AID 175); conditions: S. cerevisiae mlh1 rad18 strain growth inhibition, stronger effect = higher value
Outline: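 Compound-treated yeast growth, normalised to vehicle controls. Strain bears defined DNA repair mutations.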

[7] = NCI Yeast Anticancer Drug Screen. Data for the wt2 strain (AID 169); conditions: S. cerevisiae wt2 strain growth inhibition, stronger effect = higher value
Outline: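 Steps: yeast strain treated with compound; growth recorded; inhibition calculated relative to cultures given vehicle alone.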

[8] = at 5.0 µM (retest, dose inferred, filed as 0.5)
[9] = at 50.0 µM (retest, dose inferred, filed as 5.0)

Measured: growth inhibition

O=C1c2ccccc2-n2c1nc1ccccc1c2=O
inactive: [1]; [8] 18% | [2]; [8] 14% | [2]; [9] 48% | [2]; at 50.0 µM 57% | [3]; [8] 21% | [3]; [9] 39% | [3]; at 50.0 µM 29.2% | [4]; [8] 30% | [4]; [9] 43% | [4]; at 50.0 µM 17.9% | [5]; [8] 32% | [5]; [9] 57% | [5]; at 50.0 µM 53.1% | [6]; [8] 23% | [6]; [9] 62%
active: [1]; [9] 83% | [1]; at 50.0 µM 74%

CCc1[nH]c(=O)nc(N)c1-c1ccc(N2CCCCC2)c([N+](=O)[O-])c1
inactive: [1]; [8] -11% | [1]; [9] -25% | [2]; [8] -23% | [2]; [9] 1% | [3]; [8] 0% | [3]; [9] -6% | [4]; [8] -31% | [4]; [9] -25% | [5]; [8] -25% | [5]; [9] -32%
active: [1]; at 50.0 µM 89.8% | [2]; at 50.0 µM 86.8% | [3]; at 50.0 µM 90.8% | [4]; at 50.0 µM 70.8% | [5]; at 50.0 µM 71.4%

Fc1ccccc1-c1ncc(-c2ccccc2)o1
active: [1]; [9] 96% | [2]; [9] 94% | [4]; [9] 70% | [5]; [9] 82% | [6]; [9] 91%
inactive: [1]; [8] 65% | [1]; at 50.0 µM 23.4% | [2]; [8] 60% | [2]; at 50.0 µM 22.2% | [3]; [8] -14% | [3]; [9] 60% | [3]; at 50.0 µM 51.8% | [4]; [8] 39% | [4]; at 50.0 µM 13.7% | [5]; [8] 24% | [5]; at 50.0 µM 16.7% | [7]; at 1.2 µM -1% | [7]; at 3.7 µM -3% | [7]; at 11.0 µM -10% | [7]; at 33.0 µM -2% | [7]; at 100.0 µM 28% | [6]; [8] 36% | [6]; at 50.0 µM 4.3%

COc1cccc(-c2nnc(-c3ccccc3)o2)c1
16.9% (inactive) and 84.1% (active): [6]; at 50.0 µM
32.5% (inactive) and 80.2% (active): [4]; at 50.0 µM
71% (active) and 15.5% (inactive): [5]; at 50.0 µM
29.4% (inactive) and 89.1% (active): [1]; at 50.0 µM
16.4% (inactive) and 85.8% (active): [2]; at 50.0 µM
33.5% (inactive) and 89.4% (active): [3]; at 50.0 µM
18% (inactive) and 98% (active): [4]; [9]
inactive: [1]; [8] 32% and 33% | [1]; [9] 36% and 55% | [2]; [8] 36% and 45% | [2]; [9] 40% and 55% | [3]; [8] -1% and 11% | [5]; [8] 30% and 13% | [7]; at 1.2 µM 20% | [7]; at 3.7 µM 7% | [7]; at 11.0 µM 4% | [7]; at 33.0 µM 46% | [6]; [8] 30% and 34% | [6]; [9] 44% and 54%
52% (inactive) and 99% (active): [3]; [9]
73% (active) and 21% (inactive): [4]; [8]
active: [5]; [9] 85% and 98% | [7]; at 100.0 µM 97%

COc1cc2c(cc1OC)C(Cc1c3ccccc3cc3ccccc13)N(C)CC2 (configuration not stated)
inactive: [1]; [8] 4% | [1]; [9] 41% | [1]; at 50.0 µM 16.2% | [2]; [8] -18% | [2]; [9] 43% | [2]; at 50.0 µM 14.8% | [3]; [8] 1% | [3]; [9] 50% | [4]; [8] 0% | [4]; [9] 3% | [4]; at 50.0 µM 62.5% | [5]; [8] 0% | [5]; [9] 15% | [5]; at 50.0 µM 58.3%
active: [3]; at 50.0 µM 93.1%

Cc1ccc(OC(=O)c2ccc(N)cc2O)cc1
inactive: [1]; [8] 48% | [1]; at 50.0 µM 45.1% | [2]; at 50.0 µM 68.2% | [3]; [8] -3% | [3]; at 50.0 µM 42.5% | [4]; [8] 39% | [4]; at 50.0 µM 42.2% | [5]; [8] 24% | [7]; at 1.2 µM 0% | [7]; at 3.7 µM -4% | [7]; at 11.0 µM 15% | [7]; at 33.0 µM 43% | [6]; [8] 33% | [6]; at 50.0 µM 53.3%
active: [1]; [9] 86% | [2]; [8] 83% | [2]; [9] 90% | [3]; [9] 93% | [4]; [9] 97% | [5]; [9] 90% | [5]; at 50.0 µM 77.7% | [7]; at 100.0 µM 86% | [6]; [9] 97%

Cc1c(C)c(CCl)c(C)c(C)c1CCl
active: [1]; [9] 95% | [1]; at 50.0 µM 87.7% | [2]; [8] 71% | [2]; [9] 96% | [2]; at 50.0 µM 86% | [3]; at 50.0 µM 75.2% | [4]; [9] 84% | [4]; at 50.0 µM 72.5% | [7]; at 11.0 µM 71% | [7]; at 33.0 µM 82% | [7]; at 100.0 µM 83% | [6]; [9] 95% | [6]; at 50.0 µM 82%
inactive: [1]; [8] 53% | [3]; [8] 1% | [3]; [9] 43% | [4]; [8] 34% | [5]; [8] 14% | [5]; [9] 39% | [5]; at 50.0 µM 61.5% | [7]; at 1.2 µM 0% | [7]; at 3.7 µM 25% | [6]; [8] 66%

CCSC1=C(C)C(=O)c2ccccc2C1=O
active: [1]; [9] 99% | [1]; at 50.0 µM 70.1% | [2]; [9] 99% | [3]; at 50.0 µM 74.2% | [5]; at 50.0 µM 77.2% | [7]; at 100.0 µM 98%
inactive: [1]; [8] 35% | [2]; [8] 32% | [2]; at 50.0 µM 50.1% | [3]; [8] 7% | [3]; [9] 26% | [4]; [8] 44% | [4]; [9] 34% | [4]; at 50.0 µM 41.9% | [5]; [8] -6% | [5]; [9] 36% | [7]; at 1.2 µM 18% | [7]; at 3.7 µM 11% | [7]; at 11.0 µM 6% | [7]; at 33.0 µM 20% | [6]; [8] 11% | [6]; [9] 62% | [6]; at 50.0 µM 55%
